# Platelet DG rel: modulates dense granule release in human platelets | human platelet-rich plasma, SFLLRN dense granule ATP release, luminescence | inhibition, %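 (compounds screened at 7.5 µM in platelet-rich plasma)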 | hit rate 0.22% among 300,000;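 active = mean replicate score, as percent of positive control, at or above 50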
# SENP7 block: blocks the human protease SENP7. Q9BQF6. recombinant SENP7, Z-RLRGG-aminoluciferin luminescence, 40 min. inhibition, % at 5 µM. hit rate 1.5% among 330,000. AID 434973;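 active = inhibition above about 50% at the single test dose, limit read from the data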;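 also: plate controls were DMSO with enzyme for no effect and no enzyme buffer wells for full effect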
# Target sequence (Q9BQF6 706-1050 limits assumed): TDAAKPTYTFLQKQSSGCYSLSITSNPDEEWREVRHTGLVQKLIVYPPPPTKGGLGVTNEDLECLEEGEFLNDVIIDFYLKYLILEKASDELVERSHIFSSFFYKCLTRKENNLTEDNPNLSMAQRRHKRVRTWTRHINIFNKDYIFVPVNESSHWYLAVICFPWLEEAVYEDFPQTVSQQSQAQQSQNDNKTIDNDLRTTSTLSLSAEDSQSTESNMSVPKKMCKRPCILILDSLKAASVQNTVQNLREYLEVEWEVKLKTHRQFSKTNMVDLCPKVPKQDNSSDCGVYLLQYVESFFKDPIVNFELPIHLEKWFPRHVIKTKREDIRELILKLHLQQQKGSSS
# SENP8 block-1: SENP8 protease inhibition. hit rate 1.2% among 330,000. inhibition, % at 10 µM. AID 2540. Q96LD8. purified SENP8, Z-RLRGG-aminoluciferin cleavage, luminescence; in the data active = inhibition above about 50%
# Target sequence (Q96LD8 whole entry, looked up): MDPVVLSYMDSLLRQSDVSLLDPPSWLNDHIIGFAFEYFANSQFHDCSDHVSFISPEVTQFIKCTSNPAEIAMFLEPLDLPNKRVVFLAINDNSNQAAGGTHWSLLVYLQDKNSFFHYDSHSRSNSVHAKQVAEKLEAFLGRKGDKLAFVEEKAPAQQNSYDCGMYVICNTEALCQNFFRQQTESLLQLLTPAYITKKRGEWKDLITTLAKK
# SENP6 block: SENP6 protease inhibition; Q9GZR1; Recombinant SENP6 catalytic domain, aminoluciferin luminescence; inhibition, % at 10 µM; hit rate 1.8% among 330,000; AID 2599;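 active = inhibition above about 50% at the single tested dose, limit read from the data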;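 also: plate controls were DMSO wells with enzyme for no effect and DMSO wells lacking enzyme for full effect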
# SENP8 block-2: inhibitors of human SENP8 protease; recombinant SENP8, Nedd8 substrate fluorescence; inhibition, % at 20 µM; hit rate 0.64% among 360,000; AID 602440; in the data active = inhibition mostly above about 40%, no sharp cut-off; inactive = mostly below about 27%
# SENP8 conf: confirmation of human SENP8 protease inhibitors; purified SENP8, Nedd8-AMC/pro-Nedd8 cleavage fluorescence, 30 min; shares compounds with SENP8 block-2; AID 624319; hit rate 15% among 1,400; inhibition, % at 25 µM; in the data active = inhibition mostly above about 39%, no sharp cut-off; inactive = mostly below about 34%
# An asterisk follows results filed as active; · = no result shown. Compounds with a hit are over-represented: about 2.4% of the library has one in this group of screens.
SMILES,Platelet DG rel,SENP7 block,SENP8 block-1,SENP6 block,SENP8 block-2,SENP8 conf
COc1cccc(C=Nc2cc(C(C)C)c(O)cc2C)c1O,·,·,·,·,69.5*,23.4
O=C(Nc1ccccc1F)c1ccc(CNS(=O)(=O)c2cccc(C(F)(F)F)c2)cc1,-5.2,3.7,3.8,-2.4,47.5*,6.6
Cc1cc(OCC(=O)Nc2ccc(Br)cc2)cc2c1C(=O)CC(C)(C)O2,-1.2,2.4,-7.9,-7.5,40.6*,15.8
O=C1c2ccc3c4c(ccc(c24)C(=O)N1c1cccc(O)c1)CC3,0.9,0.5,-2.1,17.2,-155.0,·
COc1ccc(-c2[nH][nH]c(=O)c2NC(=O)c2ccccn2)cc1,·,·,·,·,41.6*,31.3
O=C(CN1CCc2ccccc2C1)N1CCN(S(=O)(=O)c2ccccc2)CC1,-2.5,0.1,4.8,-0.2,46.3*,5.8
Oc1cccc(/C=N/NC(=S)Nc2cccnc2)c1O,0.6,·,·,·,-132.3,·
Cc1c(Cl)cccc1NC(=S)NCCc1ccccn1,-1.5,2.4,5.4,-20.6,47.0*,16.2
COc1cc(OC)c([N+](=O)[O-])cc1/C=N/NC(=O)c1ccncc1,11.0,1.1,3.1,-4.4,43.4*,97.0*
COc1ccc(S(=O)(=O)N2CCC(C(=O)N3CCN(c4ccccc4OC)CC3)CC2)cc1,-10.4,-3.8,0.4,-1.6,42.6*,3.6
Cc1ccc(-c2cn3cccc(C)c3n2)cc1,10.2,·,·,·,-206.7,·
COC(=O)c1ccc(C)cc1C1CN=NC12Cc1cc(C)ccc1C2=O (configuration not stated),·,·,·,·,57.4*,32.9
C/C(=C\C(=O)c1ccc(Br)cc1)Nc1cccc(Cl)c1,·,-2.1,-13.1,4.9,40.4*,-11.6
Cc1ccc(C(C#N)c2ccc3c(C(F)(F)F)cc(C(F)(F)F)nc3n2)cc1 (configuration not stated),-0.2,-3.0,5.8,-22.1,43.0*,10.9
Cc1nn(-c2ccccc2)c(Cl)c1/C=N/NC(=O)OC(C)(C)C,-1.4,-12.4,-9.4,-15.4,1.4,·
COc1cc([N+](=O)[O-])ccc1NC(=S)NNC(=O)c1ccc2c(c1)OCO2,6.2,11.6,6.2,33.7,10.1,·
COCCCN1C(=O)C(=O)/C(=C(/O)c2ccc(S(=O)(=O)N3CCCCC3)cc2)C1c1ccc(O)cc1 (configuration not stated),7.0,8.1,4.0,17.7,45.4*,12.1
CC(OC(=O)CCN=C1NS(=O)(=O)c2ccccc21)C(=O)Nc1ccc(N(C)C)cc1 (configuration not stated),4.5,8.0,-14.0,-17.7,45.2*,18.1
Cc1[nH][nH]c(=O)c1C(c1cc(Br)ccc1O)c1c(C)[nH][nH]c1=O,-4.3,3.7,4.0,15.1,41.8*,39.5
Cc1cc(SCC(=O)NC2CCCC2)nc2ccccc12,4.1,-0.1,-2.9,24.0,2.6,·
CC1(C)SC(=S)N(/N=C/c2ccccc2)C1N(O)C(=O)Nc1ccc([N+](=O)[O-])cc1 (configuration not stated),7.4,4.2,1.3,-8.7,44.3*,10.4
COc1cc(CC(=O)Nc2cc(S(=O)(=O)N3CCOCC3)ccc2N2CCCC2)cc(OC)c1OC,·,·,·,·,-1.0,·
O=C(CCNC(=O)C1CCN(S(=O)(=O)c2ccc(F)cc2)CC1)NCc1cccc(Cl)c1,0.4,7.9,4.0,-4.3,14.8,·
CC(=O)c1cccc(NC(=O)N2CCCC2C(=O)Nc2cccc(C)c2)c1 (configuration not stated),1.3,-2.8,-7.6,-7.7,42.0*,-19.6
COc1ccc(C(=O)O/N=C(\N)c2ccncc2)cc1OC,-6.9,3.4,-5.4,-6.0,23.6,·
SMILES,Platelet DG rel,SENP7 block,SENP8 block-1,SENP6 block,SENP8 block-2,SENP8 conf
CN(CC(=O)Nc1cccc(F)c1)C(=O)CCCn1c(=O)oc2ccccc21,-3.3,12.0,-3.5,-24.9,9.0,·
Cc1c(C(=S)Nc2ccccc2)cnn1-c1ccc([N+](=O)[O-])cc1,0.1,-4.9,-6.5,-30.4,40.5*,-0.5
Cc1[nH]n(-c2ccccc2)c(=O)c1S(=O)(=O)c1ccccc1,8.7,2.5,-0.2,-4.9,71.1*,43.2*
Brc1ccc(NC2=Nc3ccccc3CC2)cc1,5.1,44.9,33.9,-19.3,-0.5,·
COc1cc(OC)cc(C(=O)NC(=S)Nc2ccc(N3CCCC3)cc2)c1,11.0,-2.2,-3.0,3.3,43.1*,28.2
CC(=O)Nc1ccc(N=c2cc([N+](=O)[O-])cc(Cl)n2O)cc1,-2.8,18.1,15.5,1.7,51.3*,28.1
CC(C)c1ccc(NC(=O)C2CCC(CNC(=O)[C@@H]3Cc4ccccc4CN3)CC2)cc1 (some centres not stated),8.8,8.7,-8.7,-2.3,1.5,·
Cc1cccc(C(=O)NC2C(=O)NNC2c2ccc(Cl)cc2)c1 (configuration not stated),6.6,14.3,-2.2,18.6,44.5*,22.4
COc1ccccc1C(=O)Nc1nnc(-c2ccco2)s1,-6.9,-8.8,-5.9,-24.4,-328.9,·
COc1ccc2ccccc2c1C1CC(=O)N2CN(C3CCCCC3)CSC2=C1C#N (configuration not stated),0.3,-4.4,-1.7,-0.3,75.3*,8.8
O=C1C(Cl)=C(N2CCN(Cc3ccccc3)CC2)C(=O)N1c1ccccc1,-3.6,-4.1,-3.8,-12.2,48.2*,10.6
O=C1C2=C(c3ccccc31)[N+](=O)C1CCCCC1N2[O-] (configuration not stated),6.2,30.6,27.8,49.9,83.6*,60.7*
Cc1ccc(OCc2cc(C(=O)N3CCc4sccc4C3)no2)cc1C,2.5,15.3,-0.1,-12.7,6.6,·
C/C(=C\C(=O)c1ccc(C)o1)Nc1ccc2c(c1)OCO2,1.4,-2.2,-12.7,-8.9,47.1*,37.5
Cn1c(=O)n(Cc2ccccc2)c(=O)c2c1nc1n2CCCN1C1CCCCC1,2.7,-3.5,1.9,-14.2,44.7*,10.1
Cc1nc(C)c(-c2csc(NCc3ccco3)n2)s1,6.8,3.9,-0.8,7.1,-18.4,·
O=C(c1cc(-c2ccc(Br)cc2)on1)N1CCCCCC1,0.8,15.7,-13.4,-2.1,13.1,·
CCOc1ccc2oc(C(=O)NC(C)(C)CC)c(C)c2c1,6.7,10.0,-4.0,6.5,-58.1,·
COC(=O)c1ccc(/C=N/NC(=O)C2CC(=O)N(c3ccc(OC)cc3)C2)cc1 (configuration not stated),8.6,-3.5,-4.4,10.3,-1.0,·
CC(=O)NN1C(=O)c2ccc3c4c(ccc(c24)C1=O)C(=O)N(NC(C)=O)C3=O,-4.9,19.7,11.0,28.1,35.0*,54.4*
C[C@@H]1CN([C@@H](C)CO)C(=O)c2cc(NS(=O)(=O)c3ccc(Cl)cc3)ccc2O[C@H]1CN(C)Cc1ccncc1,·,4.0,0.9,4.0,-17.0,·
CC(NC(=O)Nc1ccc(O)cc1)(C(F)(F)F)C(F)(F)F,2.0,9.2,-0.8,-12.5,77.6*,17.6
CCN(CC)CCCOC(=O)C(c1ccccc1)c1ccccc1,-2.2,3.0,3.9,-13.8,61.7*,17.8
COc1ccc(Cc2nnc(SC(C)C(=O)Nc3ccc(F)cc3Cl)o2)cc1 (configuration not stated),-5.2,9.9,0.2,-7.3,2.5,·
Cc1ccc(-c2ccc(=O)n(Cc3cccc(Br)c3)n2)cc1,-0.4,6.8,-8.3,-7.7,-18.2,·
